The supplement of paper PMC10849652
The full data set covers some 7,900 targets. This sample favours those with a hit. About 0.6% of all pairs of compound and target were hits. Unmarked numbers belong to inactive results.

Assays:
Test in all cases: log2 fold change, soluble protein after heating vs DMSO (PISA); higher = thermal stabilisation; K562 cells, 10 uM, 30 min; active = over 0.2 and 3.5 SD of the protein, either way, in both replicates (recomputed)
IRAK-1-4 Inhibitor I = compound: C1COCCN1CCN2C3=CC=CC=C3N=C2NC(=O)C4=CC(=CC=C4)[N+](=O)[O-] [IRAK-1-4 Inhibitor I]
Procedure, shortened: (§1)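 K562 cells at 2×10^6 cells/mL were given 10 μM compound for 30 min. Aliquots then went through 3 min of heating across 48°C-58°C, were pooled, and were extracted in PBS with 0.5% NP-40 at 4°C, and the supernatant after 21,000xg for 90 min was quantified by TMTpro 16plex LC-MS/MS with channel sums equalised. Thermal stability relative to control samples, from duplicates, is given as log2 fold change.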

ibrutinib = compound: C=CC(=O)N1CCC[C@@H](n2nc(-c3ccc(Oc4ccccc4)cc3)c3c(N)ncnc32)C1 [ibrutinib]
Procedure, shortened: as §1

[1] = compound: CC(=O)c1cnc2ccc(-c3cc(Cl)c(O)c(Cl)c3)nc2c1N[C@H]1CC[C@H](CN(C)C)CC1
Procedure, shortened: as §1

ralimetinib = compound: CC(C)(C)Cn1c(N)nc2ccc(-c3[nH]c(C(C)(C)C)nc3-c3ccc(F)cc3)nc21 [ralimetinib]
Procedure, shortened: as §1

[2] = compound: CC(C)(O)CC(=O)NCCn1ccc2ncnc(Nc3ccc(Oc4cccc(C(F)(F)F)c4)c(Cl)c3)c21
Procedure, shortened: as §1

[3] = compound: CC(C)C1=C2N=C(C=C(N2N=C1)NCC3=CC=CC=C3)NCCCCCCN
Procedure, shortened: as §1

[4] = compound: CC(C)C[C@@H](C=O)NC(=O)[C@H](CC(C)C)NC(=O)[C@H](CC(C)C)NC(=O)OCc1ccccc1
Procedure, shortened: as §1

pinometostat = compound: CC(C)N(C[C@H]1O[C@@H](n2cnc3c(N)ncnc32)[C@H](O)[C@@H]1O)[C@H]1C[C@@H](CCc2nc3cc(C(C)(C)C)ccc3[nH]2)C1 [pinometostat]
Procedure, shortened: as §1

[5] = compound: CC1=C(C(CC(=O)N1)C2=CC=C(C=C2)C(F)(F)F)C(=O)NC3=C(C=C4C(=C3)C=NN4)F
Procedure, shortened: as §1

[6] = compound: CC1=C(C2=C(C=C1)C(=O)C3=CC=CC=C3N2CCCN)C
Procedure, shortened: as §1

UniProt Q16822, sequence (Q16822 whole entry, looked up): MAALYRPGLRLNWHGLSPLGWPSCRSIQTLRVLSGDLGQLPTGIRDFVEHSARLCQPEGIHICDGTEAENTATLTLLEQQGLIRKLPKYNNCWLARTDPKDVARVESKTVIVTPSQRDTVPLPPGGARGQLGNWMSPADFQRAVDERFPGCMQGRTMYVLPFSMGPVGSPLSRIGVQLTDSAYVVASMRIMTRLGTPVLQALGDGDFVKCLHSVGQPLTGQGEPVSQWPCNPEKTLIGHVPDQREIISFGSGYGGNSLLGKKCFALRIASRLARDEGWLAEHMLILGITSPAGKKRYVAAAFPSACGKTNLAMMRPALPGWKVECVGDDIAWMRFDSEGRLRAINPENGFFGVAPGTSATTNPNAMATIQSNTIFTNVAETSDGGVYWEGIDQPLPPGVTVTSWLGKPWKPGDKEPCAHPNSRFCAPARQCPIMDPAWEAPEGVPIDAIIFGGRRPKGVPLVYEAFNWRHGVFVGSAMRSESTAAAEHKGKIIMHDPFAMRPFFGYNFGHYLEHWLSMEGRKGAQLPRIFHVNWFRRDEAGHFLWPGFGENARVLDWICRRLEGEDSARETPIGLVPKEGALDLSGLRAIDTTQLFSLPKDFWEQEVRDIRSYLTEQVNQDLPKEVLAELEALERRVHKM
UniProt Q6WKZ4, sequence (Q6WKZ4 whole entry, looked up): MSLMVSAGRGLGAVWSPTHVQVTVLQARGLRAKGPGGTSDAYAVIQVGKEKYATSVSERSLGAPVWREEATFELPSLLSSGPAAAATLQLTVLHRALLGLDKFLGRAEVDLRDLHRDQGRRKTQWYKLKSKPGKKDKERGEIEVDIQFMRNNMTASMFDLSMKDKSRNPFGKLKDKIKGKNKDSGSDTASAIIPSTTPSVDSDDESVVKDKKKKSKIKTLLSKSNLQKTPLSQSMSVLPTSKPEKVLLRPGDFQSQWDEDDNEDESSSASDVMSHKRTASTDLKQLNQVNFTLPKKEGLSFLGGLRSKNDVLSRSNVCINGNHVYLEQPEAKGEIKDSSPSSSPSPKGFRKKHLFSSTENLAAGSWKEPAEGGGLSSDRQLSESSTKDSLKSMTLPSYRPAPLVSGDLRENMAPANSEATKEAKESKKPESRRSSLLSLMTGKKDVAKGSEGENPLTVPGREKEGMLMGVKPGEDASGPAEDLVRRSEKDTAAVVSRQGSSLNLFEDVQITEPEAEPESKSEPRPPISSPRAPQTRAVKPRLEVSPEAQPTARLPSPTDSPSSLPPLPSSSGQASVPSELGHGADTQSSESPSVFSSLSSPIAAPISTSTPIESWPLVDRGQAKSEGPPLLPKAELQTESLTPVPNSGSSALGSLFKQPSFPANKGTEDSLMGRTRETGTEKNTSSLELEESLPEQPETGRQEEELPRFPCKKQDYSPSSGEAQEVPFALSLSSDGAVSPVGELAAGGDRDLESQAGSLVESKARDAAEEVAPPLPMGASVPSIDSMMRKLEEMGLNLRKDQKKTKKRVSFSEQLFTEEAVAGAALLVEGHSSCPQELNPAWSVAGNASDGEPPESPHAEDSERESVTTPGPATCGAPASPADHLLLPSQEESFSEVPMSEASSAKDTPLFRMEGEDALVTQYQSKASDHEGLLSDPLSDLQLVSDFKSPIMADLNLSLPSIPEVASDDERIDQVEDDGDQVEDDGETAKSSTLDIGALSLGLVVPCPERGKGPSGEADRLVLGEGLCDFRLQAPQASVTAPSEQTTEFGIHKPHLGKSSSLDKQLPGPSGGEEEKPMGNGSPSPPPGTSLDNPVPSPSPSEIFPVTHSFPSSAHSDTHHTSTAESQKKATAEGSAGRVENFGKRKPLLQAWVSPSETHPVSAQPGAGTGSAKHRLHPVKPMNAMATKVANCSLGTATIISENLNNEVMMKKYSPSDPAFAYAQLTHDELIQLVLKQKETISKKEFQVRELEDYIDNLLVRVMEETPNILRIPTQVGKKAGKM
UniProt Q9Y3C6, sequence (Q9Y3C6 whole entry, looked up): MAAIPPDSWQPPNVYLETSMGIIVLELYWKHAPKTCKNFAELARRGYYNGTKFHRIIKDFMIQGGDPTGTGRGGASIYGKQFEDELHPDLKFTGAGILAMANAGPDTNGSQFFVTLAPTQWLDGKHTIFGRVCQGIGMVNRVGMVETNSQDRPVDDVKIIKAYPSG
UniProt O75340, sequence (O75340 whole entry, looked up): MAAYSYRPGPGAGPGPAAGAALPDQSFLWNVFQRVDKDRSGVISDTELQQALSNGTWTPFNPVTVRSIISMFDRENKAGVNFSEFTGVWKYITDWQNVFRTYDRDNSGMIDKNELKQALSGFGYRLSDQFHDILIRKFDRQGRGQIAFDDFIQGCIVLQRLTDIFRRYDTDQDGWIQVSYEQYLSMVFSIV
UniProt Q16512, sequence (Q16512 whole entry, looked up): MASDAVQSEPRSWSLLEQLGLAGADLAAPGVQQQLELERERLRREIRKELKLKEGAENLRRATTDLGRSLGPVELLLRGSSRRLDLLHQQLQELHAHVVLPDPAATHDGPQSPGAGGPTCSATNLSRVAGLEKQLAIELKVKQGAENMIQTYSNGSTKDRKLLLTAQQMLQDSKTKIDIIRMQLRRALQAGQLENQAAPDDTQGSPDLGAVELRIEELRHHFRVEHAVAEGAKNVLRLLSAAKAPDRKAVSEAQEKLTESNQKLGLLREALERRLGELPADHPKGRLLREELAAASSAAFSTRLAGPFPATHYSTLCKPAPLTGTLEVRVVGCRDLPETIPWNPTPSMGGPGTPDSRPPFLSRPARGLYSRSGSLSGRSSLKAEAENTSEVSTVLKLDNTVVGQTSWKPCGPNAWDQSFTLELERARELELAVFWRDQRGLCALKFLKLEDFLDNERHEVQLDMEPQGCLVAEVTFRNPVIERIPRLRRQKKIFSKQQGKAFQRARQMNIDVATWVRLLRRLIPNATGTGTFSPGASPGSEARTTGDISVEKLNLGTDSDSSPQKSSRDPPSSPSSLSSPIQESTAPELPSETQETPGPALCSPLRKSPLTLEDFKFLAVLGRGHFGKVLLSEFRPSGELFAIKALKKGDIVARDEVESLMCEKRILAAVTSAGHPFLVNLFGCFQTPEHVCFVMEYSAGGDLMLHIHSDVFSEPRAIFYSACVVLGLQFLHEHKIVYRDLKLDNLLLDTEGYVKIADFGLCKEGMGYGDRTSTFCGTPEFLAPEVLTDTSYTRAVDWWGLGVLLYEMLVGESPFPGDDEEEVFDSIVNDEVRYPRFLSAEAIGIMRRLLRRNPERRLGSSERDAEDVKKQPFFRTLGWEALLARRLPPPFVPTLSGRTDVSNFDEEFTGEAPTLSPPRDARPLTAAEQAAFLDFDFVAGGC
UniProt Q8IWE5, sequence (Q8IWE5 whole entry, looked up): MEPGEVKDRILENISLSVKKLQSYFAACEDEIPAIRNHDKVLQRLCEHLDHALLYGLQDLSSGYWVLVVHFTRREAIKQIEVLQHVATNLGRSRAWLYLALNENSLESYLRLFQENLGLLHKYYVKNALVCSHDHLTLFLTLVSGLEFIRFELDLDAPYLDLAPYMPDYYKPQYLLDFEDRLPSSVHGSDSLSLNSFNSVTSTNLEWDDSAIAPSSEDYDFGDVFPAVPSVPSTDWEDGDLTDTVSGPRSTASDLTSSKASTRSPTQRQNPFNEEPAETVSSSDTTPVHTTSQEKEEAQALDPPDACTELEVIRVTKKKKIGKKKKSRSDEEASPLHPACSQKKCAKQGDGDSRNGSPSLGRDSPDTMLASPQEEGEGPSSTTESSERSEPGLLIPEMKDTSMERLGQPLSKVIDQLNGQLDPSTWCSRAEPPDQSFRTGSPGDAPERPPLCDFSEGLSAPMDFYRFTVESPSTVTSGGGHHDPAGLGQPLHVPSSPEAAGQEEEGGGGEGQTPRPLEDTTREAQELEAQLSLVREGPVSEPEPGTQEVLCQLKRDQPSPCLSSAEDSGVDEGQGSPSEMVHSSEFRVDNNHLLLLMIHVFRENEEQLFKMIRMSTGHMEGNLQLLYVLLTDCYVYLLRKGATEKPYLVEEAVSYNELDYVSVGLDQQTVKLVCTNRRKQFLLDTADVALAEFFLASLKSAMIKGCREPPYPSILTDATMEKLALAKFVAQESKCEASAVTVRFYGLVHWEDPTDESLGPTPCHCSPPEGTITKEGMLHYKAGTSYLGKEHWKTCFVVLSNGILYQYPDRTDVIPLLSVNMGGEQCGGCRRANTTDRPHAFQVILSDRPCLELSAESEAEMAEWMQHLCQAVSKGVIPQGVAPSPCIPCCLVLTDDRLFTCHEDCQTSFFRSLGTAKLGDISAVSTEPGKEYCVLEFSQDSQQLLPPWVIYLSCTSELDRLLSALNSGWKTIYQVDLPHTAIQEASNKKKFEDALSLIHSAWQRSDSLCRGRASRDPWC
UniProt P50336, sequence (P50336 whole entry, looked up): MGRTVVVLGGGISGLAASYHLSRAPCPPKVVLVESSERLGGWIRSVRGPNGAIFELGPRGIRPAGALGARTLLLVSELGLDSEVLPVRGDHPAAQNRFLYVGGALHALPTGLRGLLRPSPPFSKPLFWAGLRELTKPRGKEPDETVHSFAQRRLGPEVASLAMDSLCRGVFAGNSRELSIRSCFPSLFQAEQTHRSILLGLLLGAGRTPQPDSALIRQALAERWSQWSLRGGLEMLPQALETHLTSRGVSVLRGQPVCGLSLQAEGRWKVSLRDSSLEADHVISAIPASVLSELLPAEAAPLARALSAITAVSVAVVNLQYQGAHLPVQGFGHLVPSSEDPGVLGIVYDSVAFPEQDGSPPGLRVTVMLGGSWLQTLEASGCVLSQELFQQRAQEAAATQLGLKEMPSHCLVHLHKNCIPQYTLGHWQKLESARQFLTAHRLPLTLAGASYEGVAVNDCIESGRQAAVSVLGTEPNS
UniProt Q7RTV0, sequence (Q7RTV0 whole entry, looked up): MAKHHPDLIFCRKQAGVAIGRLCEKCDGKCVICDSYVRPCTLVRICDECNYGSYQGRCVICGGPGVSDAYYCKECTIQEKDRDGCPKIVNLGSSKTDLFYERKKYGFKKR

Target | log2 fold change (IRAK-1-4 Inhibitor I) | log2 fold change (ibrutinib) | log2 fold change [1] | log2 fold change (ralimetinib) | log2 fold change [2] | log2 fold change [3] | log2 fold change [4] | log2 fold change (pinometostat) | log2 fold change [5] | log2 fold change [6]
PLEKHM2 (UniProt Q8IWE5) | -0.018 | -0.073 | -0.085 | 0.162 | 0.016 | -0.034 | -0.102 | -0.042 | -0.069 | 0.016
PPIL1 (UniProt Q9Y3C6) | -0.046 | -0.011 | 0.225 (active) | -0.02 | -0.038 | 0.08 | 0.09 | 0.082 | 0.004 | 0.172
PIGT (UniProt Q969N2) | -0.016 | 0.01 | -0.009 | 0.022 | -0.067 | -0.089 | 0.002 | 0.045 | 0.018 | 0.01
PDCD6 (UniProt O75340) | 0.021 | -0.05 | -0.029 | -0.048 | -0.097 | -0.156 | 0.018 | 0.005 | 0.014 | -0.034
PHF5A (UniProt Q7RTV0) | 0.02 | 0.001 | 0.008 | 0 | 0.088 | 0.242 (active) | -0.073 | -0.073 | 0.011 | 0.109
PARP1 (UniProt P09874) | -0.068 | -0.027 | -0.052 | 0.039 | 0.108 | -0.068 | 0.018 | -0.009 | -0.004 | 0.578 (active)
POLR2D (UniProt O15514) | 0.042 | 0.082 | 0.346 (active) | -0.012 | -0.006 | 0.374 (active) | -0.009 | -0.026 | -0.02 | 0.26
PSMC4 (UniProt P43686) | -0.056 | -0.012 | 0.022 | 0.014 | 0.029 | 0.034 | -0.249 (active) | 0.025 | 0.02 | 0.016
POLR2G (UniProt P62487) | 0.001 | 0.078 | 0.329 (active) | -0.052 | -0.011 | 0.371 (active) | 0.012 | -0.044 | -0.053 | 0.268
PCK2 (UniProt Q16822) | -0.029 | 0.021 | -0.013 | -0.059 | -0.019 | 0.063 | 0.035 | -0.011 | -0.005 | 0.053
PYGL (UniProt P06737) | 0.004 | 0.033 | -0.143 | -0.038 | 0.055 | 0.068 | -0.031 | -0.007 | 0.019 | 0.021
RAB11FIP1 (UniProt Q6WKZ4) | 0.014 | -0.009 | -0.067 | 0.023 | -0.016 | -0.118 | -0.004 | 0.059 | -0.021 | 0.041
PKN1 isoform 2 (UniProt Q16512) | -0.014 | -0.018 | -1.2 (active) | 0.006 | -0.09 | -0.038 | 0.002 | 0.057 | -0.002 | 0.047
PPP1R12A (UniProt O14974) | -0.013 | -0.022 | -0.666 (active) | 0 | 0 | -0.119 | -0.014 | -0.003 | -0.514 (active) | -0.01
PPOX (UniProt P50336) | 0.095 | 0.136 | -0.151 | 0.077 | 0.187 | -0.217 | -0.008 | -0.039 | -0.095 | -0.009
